For 13 sequences, binding signal results are on record in publication PMC8384837, “Expanding the binding specificity for RNA recognition by a PUF domain”.

Holding throughout (assay): yeast three-hybrid, YBZ-1, SC-Leu-His + 0.5 mM 3-AT, 4 days
Common to all, as to settings: tags: N-Gal4 AD-HA kept; label: inside an RPR1-promoter hybrid RNA with tandem MS2 sites; ssRNA

One assay has as its target PUM1 PUF domain R1-YAR (Homo sapiens, UniProt Q14671 828-1176, S863Y;R864A;Q867R). Summed up:
(§1)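 The interaction score is the log change in how often each variant appears, from input to selection. Frequencies came from PCR-amplified, Illumina-sequenced repeat regions of Pumilio-1 PUF domain libraries grown in strain YBZ-1 (LexA–MS2 coat fusion, HIS3 reporter) alongside matching RNA elements. Input plates were SC-Leu and selection plates were SC-Leu-His + 0.5 mM 3-AT, each for four days, and the log2 calculation used a pseudocount of 1 where a variant was absent.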

A further assay deals with PUM1 PUF domain R5-KNG (Homo sapiens, UniProt Q14671 828-1176, C1007K;R1008N;Q1011G). Put shortly: as §1
The next assay concerns the target PUM1 PUF domain R3-ARP (Homo sapiens, UniProt Q14671 828-1176, C935A;Q939P). Summed up:
as §1

The target in the next assay is PUM1 PUF domain R3-RTG (Homo sapiens, UniProt Q14671 828-1176, C935R;R936T;Q939G). Put shortly: as §1
In another assay the target is PUM1 PUF domain R3-PWF (Homo sapiens, UniProt Q14671 828-1176, C935P;R936W;Q939F). Put shortly:
as §1

The next assay addresses PUM1 PUF domain R3-RIK (Homo sapiens, UniProt Q14671 828-1176, C935R;R936I;Q939K). Put shortly:
as §1

In a further assay the target is PUM1 PUF domain R3-RQL (Homo sapiens, UniProt Q14671 828-1176, C935R;R936Q;Q939L). Summed up: as §1
The target in the next assay is PUM1 PUF domain R3-LCR (Homo sapiens, UniProt Q14671 828-1176, C935L;R936C;Q939R). Put shortly: as §1
The next assay addresses PUM1 PUF domain R4-EFG (Homo sapiens, UniProt Q14671 828-1176, N971E;H972F;Q975G). Summed up:
as §1

The next assay addresses PUM1 PUF domain R1-RNS (Homo sapiens, UniProt Q14671 828-1176, S863R;R864N;Q867S). Put shortly:
as §1

A further assay has as its target PUM1 PUF domain R5-TQG (Homo sapiens, UniProt Q14671 828-1176, C1007T;R1008Q;Q1011G). Put shortly: as §1
Another assay concerns the target PUM1 PUF domain R1-RQQ (Homo sapiens, UniProt Q14671 828-1176, S863R;R864Q). Summed up:
as §1

A further assay concerns the target T1, PUM1 PUF domain R6-AFS (Homo sapiens, UniProt Q14671 828-1176, N1043A;Y1044F;Q1047S).
T1 sequence: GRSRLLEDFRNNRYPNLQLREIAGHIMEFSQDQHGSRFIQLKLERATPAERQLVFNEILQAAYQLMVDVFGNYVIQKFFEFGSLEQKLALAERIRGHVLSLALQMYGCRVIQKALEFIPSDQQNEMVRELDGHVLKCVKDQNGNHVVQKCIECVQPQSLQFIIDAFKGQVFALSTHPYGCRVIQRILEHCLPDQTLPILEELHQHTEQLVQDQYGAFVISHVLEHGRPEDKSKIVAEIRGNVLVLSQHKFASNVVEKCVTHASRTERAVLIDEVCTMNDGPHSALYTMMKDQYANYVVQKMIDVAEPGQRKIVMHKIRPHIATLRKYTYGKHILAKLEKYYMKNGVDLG
Summed up:
as §1

The target of the next assay is T2, PUM1 PUF domain R6-VFT (Homo sapiens, UniProt Q14671 828-1176, N1043V;Y1044F;Q1047T).
T2 sequence: T1 sequence with A216V, S220T
Put shortly:
as §1

The next assay has as its target PUM1 PUF domain R3-IFE (Homo sapiens, UniProt Q14671 828-1176, C935I;R936F;Q939E). Put shortly:
as §1

In another assay the target is PUM1 PUF domain R3-SRG (Homo sapiens, UniProt Q14671 828-1176, C935S;Q939G). Put shortly: as §1
The next assay concerns the target PUM1 PUF domain R7-KWH (Homo sapiens, UniProt Q14671 828-1176, S1079K;N1080W;E1083H). Summed up: as §1
In the next assay the target is PUM1 PUF domain R5-KQG (Homo sapiens, UniProt Q14671 828-1176, C1007K;R1008Q;Q1011G). Summed up:
as §1

The next assay has as its target PUM1 PUF domain R4-TRQ (Homo sapiens, UniProt Q14671 828-1176, N971T;H972R). Put shortly: as §1
Another assay deals with PUM1 PUF domain R4-EYD (Homo sapiens, UniProt Q14671 828-1176, N971E;H972Y;Q975D). Put shortly: as §1

Where a chain is given by its changes, count along the chain named.

Take “GGCUAGAACUAGUGGAUCCCCCGGCGCCCGGCGGCUCGAGCCCGGGUAAGUGUAAAUUGUCUGCAUGCCGCCGGGCGCCAUGCCUGCAGGUCGACUCUAGAAAACAUG”: the binding signal with PUM1 PUF domain R1-YAR was 5.79 log2 enrichment (interaction score).

“GGCUAGAACUAGUGGAUCCCCCGGCGCCCGGCGGCUCGAGCCCGGGUAAGUGUUAAUAGUCUGCAUGCCGCCGGGCGCCAUGCCUGCAGGUCGACUCUAGAAAACAUG”: the binding signal with PUM1 PUF domain R5-KNG was 4.33 log2 enrichment (interaction score).

On to “GGCUAGAACUAGUGGAUCCCCCGGCGCCCGGCGGCUCGAGCCCGGGUAAGUGUAAUUAGUCUGCAUGCCGCCGGGCGCCAUGCCUGCAGGUCGACUCUAGAAAACAUG”, for which the binding signal in the assay with PUM1 PUF domain R3-ARP was 1.4 log2 enrichment (interaction score); with PUM1 PUF domain R3-RTG, 2.9 log2 enrichment (interaction score); in the assay with PUM1 PUF domain R3-PWF it was 1.18 log2 enrichment (interaction score); in the assay with PUM1 PUF domain R3-RIK it was 2.73 log2 enrichment (interaction score); with PUM1 PUF domain R3-RQL it was 3.54 log2 enrichment (interaction score); in the assay with PUM1 PUF domain R3-LCR, 1.28 log2 enrichment (interaction score).

“GGCUAGAACUAGUGGAUCCCCCGGCGCCCGGCGGCUCGAGCCCGGGUAAGUGUAUAUAGUCUGCAUGCCGCCGGGCGCCAUGCCUGCAGGUCGACUCUAGAAAACAUG”: the binding signal with PUM1 PUF domain R4-EFG is 1.18 log2 enrichment (interaction score).

For “GGCUAGAACUAGUGGAUCCCCCGGCGCCCGGCGGCUCGAGCCCGGGUAAGUGUAAAUGGUCUGCAUGCCGCCGGGCGCCAUGCCUGCAGGUCGACUCUAGAAAACAUG”, the binding signal with PUM1 PUF domain R1-RNS was 0.7 log2 enrichment (interaction score).

“GGCUAGAACUAGUGGAUCCCCCGGCGCCCGGCGGCUCGAGCCCGGGUAAGUGUGAAUAGUCUGCAUGCCGCCGGGCGCCAUGCCUGCAGGUCGACUCUAGAAAACAUG”: the binding signal with PUM1 PUF domain R5-TQG is 2.63 log2 enrichment (interaction score).

Turning to “GGCUAGAACUAGUGGAUCCCCCGGCGCCCGGCGGCUCGAGCCCGGGUAAGUGUAAAUCGUCUGCAUGCCGCCGGGCGCCAUGCCUGCAGGUCGACUCUAGAAAACAUG”, the binding signal with PUM1 PUF domain R1-RQQ is 3.45 log2 enrichment (interaction score); with PUM1 PUF domain R1-RNS it was 2.4 log2 enrichment (interaction score); with PUM1 PUF domain R1-YAR it was 6.19 log2 enrichment (interaction score).

In the case of “GGCUAGAACUAGUGGAUCCCCCGGCGCCCGGCGGCUCGAGCCCGGGUAAGUGAAAAUAGUCUGCAUGCCGCCGGGCGCCAUGCCUGCAGGUCGACUCUAGAAAACAUG”, the figures for the binding signal with PUM1 PUF domain R6-AFS and with PUM1 PUF domain R6-VFT were 3.01 log2 enrichment (interaction score) and 6.61 log2 enrichment (interaction score), respectively.

For “GGCUAGAACUAGUGGAUCCCCCGGCGCCCGGCGGCUCGAGCCCGGGUAAGUGUAAGUAGUCUGCAUGCCGCCGGGCGCCAUGCCUGCAGGUCGACUCUAGAAAACAUG”, the binding signal with PUM1 PUF domain R3-ARP was 1.52 log2 enrichment (interaction score); in the assay with PUM1 PUF domain R3-IFE it was 5.39 log2 enrichment (interaction score); with PUM1 PUF domain R3-SRG it was 2.65 log2 enrichment (interaction score); with PUM1 PUF domain R3-LCR, 3.54 log2 enrichment (interaction score).

Turning to “GGCUAGAACUAGUGGAUCCCCCGGCGCCCGGCGGCUCGAGCCCGGGUAAGUAUAAAUAGUCUGCAUGCCGCCGGGCGCCAUGCCUGCAGGUCGACUCUAGAAAACAUG”, the binding signal with PUM1 PUF domain R7-KWH was 2.68 log2 enrichment (interaction score).

Turning to “GGCUAGAACUAGUGGAUCCCCCGGCGCCCGGCGGCUCGAGCCCGGGUAAGUGUCAAUAGUCUGCAUGCCGCCGGGCGCCAUGCCUGCAGGUCGACUCUAGAAAACAUG”, the binding signal was 2.59 log2 enrichment (interaction score) with PUM1 PUF domain R5-KNG and 3.41 log2 enrichment (interaction score) in the assay with PUM1 PUF domain R5-KQG.

Turning to “GGCUAGAACUAGUGGAUCCCCCGGCGCCCGGCGGCUCGAGCCCGGGUAAGUGUAAAUAGUCUGCAUGCCGCCGGGCGCCAUGCCUGCAGGUCGACUCUAGAAAACAUG”, the binding signal with PUM1 PUF domain R3-ARP was 4.92 log2 enrichment (interaction score); with PUM1 PUF domain R6-AFS, 1.74 log2 enrichment (interaction score); in the assay with PUM1 PUF domain R4-TRQ, 4.68 log2 enrichment (interaction score); in the assay with PUM1 PUF domain R4-EYD, 2.77 log2 enrichment (interaction score); with PUM1 PUF domain R3-PWF, 3.15 log2 enrichment (interaction score); in the assay with PUM1 PUF domain R3-SRG, 4.45 log2 enrichment (interaction score). Besides, the binding signal with PUM1 PUF domain R6-VFT is 2.21 log2 enrichment (interaction score); with PUM1 PUF domain R5-TQG, 0.76 log2 enrichment (interaction score); in the assay with PUM1 PUF domain R4-EFG, 3.99 log2 enrichment (interaction score).

For the sequence “GGCUAGAACUAGUGGAUCCCCCGGCGCCCGGCGGCUCGAGCCCGGGUAAGUCUAAAUAGUCUGCAUGCCGCCGGGCGCCAUGCCUGCAGGUCGACUCUAGAAAACAUG”, the binding signal with PUM1 PUF domain R7-KWH was 5.07 log2 enrichment (interaction score).
